Where “and” joins values, the source holds several entries; their conditions need not be identical. Equal values may be shown once. About 2,000 (36%) of roughly 5,500 compounds were called active. Not shown: some 18% with an inconclusive outcome. Rule as the data show it: active = normalized growth mostly below about 0.91 (no sharp cut-off); inconclusive = no clear call, values can overlap the other calls; inactive = mostly above about 0.92. This is one part of the list.
Assay: chemical genetic growth profiling, strain panel (AID 1159580);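 also: tested at 20 µM; growth read once vehicle control cultures reached saturation at 30 °C; 1 = growth at the plate median or of vehicle wells; lower values mean less growth of the strain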
Settings: growth OD

Measured: normalized growth

NNc1nncc2ccccc12
inactive: S. cerevisiae deletion strains, locus YJR066W, strain TOR1, active compounds read low 0.919 | S. cerevisiae deletion strains, locus YJR075W, strain HOC1, active compounds read low 0.996 | S. cerevisiae deletion strains, locus YKL009W, strain mrt4, active compounds read low 0.96 | S. cerevisiae deletion strains, locus YKL068W, active compounds read low 0.997 | S. cerevisiae deletion strains, locus YKL085W, strain MDH1 (second series), active compounds read low 0.989 | S. cerevisiae deletion strains, locus YKL085W, strain MDH1, active compounds read low 0.989 | S. cerevisiae deletion strains, locus YKL160W, strain elf1, active compounds read low 0.995 | S. cerevisiae deletion strains, locus YKL190W, strain CNB1, active compounds read low 1 | S. cerevisiae deletion strains, locus YKR001C, strain vps1, active compounds read low 1 | S. cerevisiae deletion strains, locus YKR026C, strain gcn3, active compounds read low 0.998 | S. cerevisiae deletion strains, locus YKR091W, strain srl3, active compounds read low 0.997 | S. cerevisiae deletion strains, locus YLL001W, strain dnm1, active compounds read low 0.979 | S. cerevisiae deletion strains, locus YLL026W, active compounds read low 1 | S. cerevisiae deletion strains, locus YLL041C, strain sdh2, active compounds read low 0.994 | S. cerevisiae deletion strains, locus YLR027C, strain aat2, active compounds read low 1 | S. cerevisiae deletion strains, locus YLR039C, strain RIC1, active compounds read low 0.989 | S. cerevisiae deletion strains, locus YLR058C, strain SHM2, active compounds read low 1.01 | S. cerevisiae deletion strains, locus YLR102C, strain apc9, active compounds read low 0.991 | S. cerevisiae deletion strains, locus YLR113W, strain HOG1, active compounds read low 1.06 | S. cerevisiae deletion strains, locus YLR221C, strain rsa3, active compounds read low 0.969 | S. cerevisiae deletion strains, locus YLR258W, strain gsy2, active compounds read low 0.991 | S. cerevisiae deletion strains, locus YLR262C, strain YPT6 (second series), active compounds read low 1 | S. cerevisiae deletion strains, locus YLR262C, strain YPT6, active compounds read low 1.07 | S. cerevisiae deletion strains, locus YLR268W, strain sec22, active compounds read low 0.954 | S. cerevisiae deletion strains, locus YLR320W, strain mms22, active compounds read low 0.991 | S. cerevisiae deletion strains, locus YLR330W, strain CHS5, active compounds read low 1.01 | S. cerevisiae deletion strains, locus YLR342W, strain FKS1 (second series), active compounds read low 0.934 | S. cerevisiae deletion strains, locus YLR342W, strain FKS1, active compounds read low 1.01 | S. cerevisiae deletion strains, locus YLR357W, strain rsc2, active compounds read low 0.981 | S. cerevisiae deletion strains, locus YLR370C, strain arc18, active compounds read low 0.977 | S. cerevisiae deletion strains, locus YLR371W, strain rom2, active compounds read low 0.989 | S. cerevisiae deletion strains, locus YLR384C, strain iki3, active compounds read low 0.985 | S. cerevisiae deletion strains, locus YLR418C, strain cdc73, active compounds read low 0.96 | S. cerevisiae deletion strains, locus YML016C, strain PPZ1, active compounds read low 0.995 | S. cerevisiae deletion strains, locus YML032C, strain rad52, active compounds read low 0.985 | S. cerevisiae deletion strains, locus YML120C, strain ndi1, active compounds read low 0.981 | S. cerevisiae deletion strains, locus YML124C, strain tub3, active compounds read low 0.996 | S. cerevisiae deletion strains, locus YMR058W, strain fet3, active compounds read low 0.996 | S. cerevisiae deletion strains, locus YMR078C, strain ctf18, active compounds read low 0.993 | S. cerevisiae deletion strains, locus YMR125W, strain sto1, active compounds read low 1.01 | S. cerevisiae deletion strains, locus YMR129W, active compounds read low 0.996 | S. cerevisiae deletion strains, locus YMR205C, strain PFK2, active compounds read low 0.998 | S. cerevisiae deletion strains, locus YMR223W, strain ubp8, active compounds read low 0.975 | S. cerevisiae deletion strains, locus YMR231W, strain pep5, active compounds read low 0.995 | S. cerevisiae deletion strains, locus YMR263W, strain SAP30, active compounds read low 1 | S. cerevisiae deletion strains, locus YMR307W, strain GAS1, active compounds read low 1.02 and 0.998 | S. cerevisiae deletion strains, locus YNL067W, strain RPL9B, active compounds read low 1.01 | S. cerevisiae deletion strains, locus YNL071W, strain lat1, active compounds read low 1.01 | S. cerevisiae deletion strains, locus YNL153C, strain GIM3, active compounds read low 0.986 and 0.997 | S. cerevisiae deletion strains, locus YNL175C, strain NOP13, active compounds read low 1.01 | S. cerevisiae deletion strains, locus YNL183C, strain NPR1, active compounds read low 0.945 | S. cerevisiae deletion strains, locus YNL197C, strain WHI3, active compounds read low 1.01 | S. cerevisiae deletion strains, locus YNL209W, strain ssb2, active compounds read low 0.99 | S. cerevisiae deletion strains, locus YNL224C, strain SQS1, active compounds read low 1.03 | S. cerevisiae deletion strains, locus YNL233W, strain BNI4, active compounds read low 0.997 | S. cerevisiae deletion strains, locus YNL248C, strain rpa49, active compounds read low 1.03 | S. cerevisiae deletion strains, locus YNL250W, strain rad50, active compounds read low 0.988 | S. cerevisiae deletion strains, locus YNL271C, strain bni1, active compounds read low 0.993 | S. cerevisiae deletion strains, locus YNL298W, strain CLA4, active compounds read low 0.986 | S. cerevisiae deletion strains, locus YNL307C, strain MCK1, active compounds read low 0.991 | S. cerevisiae deletion strains, locus YNL322C, strain KRE1 (second series), active compounds read low 0.98 | S. cerevisiae deletion strains, locus YNR049C, strain mso1, active compounds read low 0.999 | S. cerevisiae deletion strains, locus YNR052C, strain pop2, active compounds read low 0.985 | S. cerevisiae deletion strains, locus YOL012C, strain htz1 1.31 | S. cerevisiae deletion strains, locus YOL147C, strain pex11, active compounds read low 1 | S. cerevisiae deletion strains, locus YOR001W, strain rrp6, active compounds read low 0.995 | S. cerevisiae deletion strains, locus YOR061W, strain CKA2, active compounds read low 1.01 | S. cerevisiae deletion strains, locus YOR069W, strain VPS5, active compounds read low 1 | S. cerevisiae deletion strains, locus YOR070C, strain gyp1, active compounds read low 0.998 | S. cerevisiae deletion strains, locus YOR080W, strain dia2, active compounds read low 0.997 | S. cerevisiae deletion strains, locus YOR083W, strain WHI5 (second series), active compounds read low 1.03 | S. cerevisiae deletion strains, locus YOR083W, strain WHI5, active compounds read low 1.01 | S. cerevisiae deletion strains, locus YOR106W, strain vam3, active compounds read low 1 | S. cerevisiae deletion strains, locus YOR136W, strain idh2, active compounds read low 0.988 | S. cerevisiae deletion strains, locus YOR144C, strain elg1, active compounds read low 1 | S. cerevisiae deletion strains, locus YOR184W, strain ser1, active compounds read low 0.958 | S. cerevisiae deletion strains, locus YOR231W, strain MKK1, active compounds read low 1.02 | S. cerevisiae deletion strains, locus YOR265W, strain rbl2, active compounds read low 0.989 | S. cerevisiae deletion strains, locus YOR270C, strain vph1, active compounds read low 0.996 | S. cerevisiae deletion strains, locus YOR290C, strain snf2, active compounds read low 0.942 | S. cerevisiae deletion strains, locus YOR316C, strain cot1, active compounds read low 1 | S. cerevisiae deletion strains, locus YPL051W, strain arl3, active compounds read low 1 | S. cerevisiae deletion strains, locus YPL055C, strain LGE1, active compounds read low 1 | S. cerevisiae deletion strains, locus YPL078C, strain atp4, active compounds read low 0.991 | S. cerevisiae deletion strains, locus YPL106C, strain sse1, active compounds read low 0.941 | S. cerevisiae deletion strains, locus YPL240C, strain hsp82, active compounds read low 0.987 | S. cerevisiae deletion strains, locus YPL241C, strain CIN2, active compounds read low 0.998 | S. cerevisiae deletion strains, locus YPL256C, strain CLN2, active compounds read low 1.04 | S. cerevisiae deletion strains, locus YPR119W, strain clb2, active compounds read low 1 | S. cerevisiae deletion strains, locus YPR141C, strain kar3, active compounds read low 1.01 | S. cerevisiae deletion strains, locus YPR163C, strain tif3, active compounds read low 1.01 | S. cerevisiae deletion strains, locus YPR167C, strain met16, active compounds read low 0.995 | S. cerevisiae deletion strains, strain wtn01, active compounds read low 0.965 | S. cerevisiae strains, strain wild type, active compounds read low 1.01
